Experimental data published in PubChem BioAssay (Tox21).
Several values for one entry are separate records, joined by “and”; a condition that tells them apart may be missing. Equal values may be shown once. Results filed as inconclusive are left out. Entries that show only a call come without a potency. Some structures have more than one record in an assay (separate samples or runs), and their calls can disagree. Activity calls are given as the source filed them. Unless noted, calls come from the whole dose curve; as a rule, active = well fitted curve in the direction sought with a large enough effect in the repeat runs; inconclusive = weak or mixed curves; inactive = no such curve, though single readings can be large; an effect the other way counts as inactive or inconclusive.

What was measured:
[1] = target: Retinoic acid receptor RXR-alpha (Homo sapiens) (UniProt P19793); assay: qHTS assay to identify small molecule agonists of the RXR signaling pathway (AID 1159527; calls by dose curve; note: nearly all actives have a fitted effect of over 35% in size; note: potency is the fitted concentration of half-maximal effect); conditions: HEK293T RXRa-UAS-bla, beta-lactamase ratio, 16 h; series mostly up to 76.8 µM
In short: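 Cells plated at 2,000/well, rested 5 hr at 37 C, pin-dosed with DMSO compound solutions, incubated 16 hr, then loaded with B/G FRET substrate for 2 hr at RT before dual-emission fluorescence reading.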

[2] = qHTS assay to identify small molecule agonists of the RXR signaling pathway - cell viability counter screen (AID 1159529); conditions: RXR-alpha-bla HEK293T viability, CellTiter-Glo, 16 h; series mostly up to 76.8 µM;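 note: HEK 293T cells carrying an RXR-alpha UAS beta-lactamase reporter; nearly all actives have a fitted effect of over 50% in size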
In short: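 Steps: seed RXR-alpha-UAS-bla HEK 293T cells in assay medium containing 2% charcoal-stripped FBS; incubate 5 hr; add compounds in DMSO; incubate 16 hr at 37 C; after the bla read, add CellTiter-Glo and read luminescence at 30 min.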

[3] = qHTS assay to identify small molecule antagonists of the retinoid acid receptor (RAR) signaling pathway - cell viability counter screen (AID 1159551); conditions: C3RL4 cells viability, ATP luminescence (CellTiter-Glo), 6 h; series mostly up to 92.4 µM; note: nearly all actives have a fitted effect of over 35% in size
In short: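 Seed C3RL4 cells; next day add compound, then retinol to 1 uM final; incubate 6 h at 37 C; add CellTiter-Glo; read luminescence after 30 min at RT.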

[4] = qHTS assay to identify small molecule antagonists of the retinoic acid receptor (RAR) signaling pathway (AID 1159552; note: nearly all actives have a fitted effect of over 50% in size); conditions: C3RL4 RARE luciferase reporter, retinol-stimulated, 6 h; series mostly up to 92.4 µM
In short: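 Retinol at 1 uM final stimulated RARE-luciferase expression in C3RL4 cells exposed to test compounds for 6 hr at 37 C. Reduced luminescence, read 30 min after detection reagent, indicated pathway antagonism.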

[5] = qHTS assay to identify small molecule agonists of the retinoic acid receptor (RAR) signaling pathway (AID 1159553); conditions: C3RL4 RARE luciferase reporter, agonist, 6 h; series mostly up to 73.3 µM; note: potency is the fitted concentration of half-maximal effect
In short: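 Activation of retinol signaling was monitored via a RARE luciferase reporter in C3RL4 cells. After 6 hr compound treatment at 37 C, detection reagent was added for 30 min at room temperature before luminescence reading.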

Retinoic acid receptor RXR-alpha (Homo sapiens), sequence (P19793 whole entry, looked up): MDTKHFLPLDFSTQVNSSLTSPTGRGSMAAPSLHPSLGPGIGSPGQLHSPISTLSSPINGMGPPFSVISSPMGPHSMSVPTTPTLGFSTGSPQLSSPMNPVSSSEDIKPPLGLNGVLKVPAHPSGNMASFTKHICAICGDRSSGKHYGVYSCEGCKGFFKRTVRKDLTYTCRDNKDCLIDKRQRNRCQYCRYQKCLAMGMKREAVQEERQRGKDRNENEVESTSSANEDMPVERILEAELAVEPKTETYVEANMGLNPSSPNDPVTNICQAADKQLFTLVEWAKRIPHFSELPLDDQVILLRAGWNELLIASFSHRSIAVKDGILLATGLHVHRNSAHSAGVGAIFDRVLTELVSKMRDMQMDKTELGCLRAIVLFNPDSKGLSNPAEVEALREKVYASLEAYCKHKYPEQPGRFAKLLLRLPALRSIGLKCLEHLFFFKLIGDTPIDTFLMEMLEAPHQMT

SMILES | Potency [1] | outcome [2] | outcome [3] | outcome [4] | Potency [5]
CCCCOC(=O)c1ccc(N)cc1 | inactive | inactive | inactive | inactive | 26.9 µM (active) and 21.1 µM (active)
C=C(C)[C@H]1CC=C(C)C(=O)C1 | inactive | inactive | inactive |  | 
CC(=O)c1ccc(O)cc1 | inactive | inactive | inactive |  | 
CCO[Si](CCCN)(OCC)OCC | 19.5 µM (active) and inactive | inactive | inactive |  | 
CSc1ccc(Cl)cc1 | inactive | inactive | inactive | inactive | inactive
O=[N+]([O-])c1ccc2nc[nH]c2c1 | inactive | inactive | inactive |  | 
COCCCN | inactive | inactive | inactive |  | 
COc1cc(OC)c(C(=O)CCCN2CCCC2)c(OC)c1 | inactive | inactive | inactive |  | 
O=C1c2ccccc2CCc2ccccc21 | inactive | inactive | inactive | inactive | 
N#Cc1ccccc1 | inactive | inactive | inactive |  | 
CC(C)OC(=O)COc1ccc(Cl)cc1Cl | inactive | inactive | inactive | inactive | inactive
CCCCCCCC=O | inactive | inactive | inactive |  | 
C=CCc1ccc(OC)c(OC)c1 | inactive and 7.76 µM (active) | inactive | inactive |  | 
C=C(C)CNCC | inactive | inactive | inactive | inactive | inactive
CCCOC(=O)c1ccccc1 | inactive | inactive | inactive |  | 
COc1ccc(N)c(C)c1 | inactive | inactive | inactive |  | 
COCCOC(=O)c1ccccc1C(=O)OCCOC | inactive | inactive | inactive | inactive | inactive
CC(C)OP(=O)(CP(=O)(OC(C)C)OC(C)C)OC(C)C | inactive | inactive | inactive |  | 
CCCCCCCCCCO | inactive | inactive | inactive | inactive | inactive
CC(C)(C#N)c1cc(Cn2cncn2)cc(C(C)(C)C#N)c1 | inactive | inactive | inactive |  | 
COc1ccccc1OCC(O)CO (stereo not drawn) | inactive | inactive | inactive |  | 
CC(O)CC(C)(C)O (stereo not drawn) | inactive | inactive | inactive | inactive | inactive
C=CCCCCCCCCC(=O)O | 43.6 µM (active) | inactive | inactive |  | 
CC(=O)OCc1ccco1 | inactive | inactive | inactive | inactive | inactive

SMILES | Potency [1] | outcome [2] | outcome [3] | outcome [4] | Potency [5]
CC(=O)OCCOC(C)=O | inactive | inactive | inactive |  | 
CN/C(=C\[N+](=O)[O-])NCCSCc1csc(CN(C)C)n1 | inactive | inactive | inactive |  | 
C[Si]1(C)O[Si](C)(C)O[Si](C)(C)O[Si](C)(C)O1 | inactive | inactive | inactive |  | 
COc1ccc(OC)cc1 | inactive | inactive | inactive |  | 
CN(C)c1ccc(O)c2c1C[C@H]1C[C@H]3[C@H](N(C)C)C(=O)C(C(N)=O)=C(O)[C@@]3(O)C(=O)C1=C2O | inactive | inactive | inactive |  | 
CCO[Si](CCC#N)(OCC)OCC | inactive | inactive | inactive |  | 
CCc1ccccc1CC | inactive | inactive | inactive |  | 
CCOC(=O)c1ccc(N)cc1 | inactive | inactive | inactive |  | 
OC1C(O)C(O)C(O)C(O)C1O (stereo not drawn) | inactive | inactive | inactive |  | 
CCCCCCCCCCCC(=O)OC | inactive | inactive | inactive |  | 
CCCCC(C=O)CC (stereo not drawn) | inactive | inactive | inactive | inactive | inactive
CCNC(=S)NCC | inactive | inactive | inactive |  | 
O=C(O)/C=C/C(=O)O | inactive | inactive | inactive |  | 
C=CC[N+](C)(C)CC=C | inactive | inactive | inactive | inactive | inactive
Brc1ccc(Br)c(Br)c1 | inactive | inactive | inactive |  | inactive
c1ccc(Oc2ccccc2)cc1 | inactive | inactive | inactive | inactive | inactive
O=C(O)Cn1c(=O)n(Cc2ccc(Br)cc2F)c(=O)c2ccc(Cl)cc21 | inactive | inactive | inactive | inactive | inactive
Nc1nc(N)nc(-c2ccccc2)n1 | inactive | inactive | inactive | inactive | inactive
CC(CCl)OP(=O)(OC(C)CCl)OC(C)CCl (stereo not drawn) | inactive | inactive | inactive | inactive | inactive
CCOCC(=O)O | inactive | inactive | inactive | inactive | inactive
C=C(C)C(=O)OCC(C)C | inactive | inactive | inactive | inactive | inactive
CNC(=S)N(C)C | inactive | inactive | inactive | inactive | inactive
CC(C)(C)c1cc(Cc2cc(C(C)(C)C)c(O)c(C(C)(C)C)c2)cc(C(C)(C)C)c1O | inactive | inactive | inactive |  | inactive
